Screen size: about 320,000 compounds; about 2,100 (0.66%) were called active. Roughly 53% stayed inconclusive and do not appear here. Calls come from the whole dose curve; as a rule, active = well fitted inhibition curve with a large enough effect in the signal ratio, with a control signal flat (not every such curve was filed as active); inconclusive = small, poorly fitted or top-dose-only effect, or effect the other way, or a change in a side signal; inactive = flat fitted curve, though single readings scatter; the % refers to the signal ratio. The entries come from a sample that favours actives as a whole.
Potency is the fitted concentration of half-maximal effect.

The test in a line: qHTS Assay for Lipid Storage Modulators in Drosophila S3 Cells.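 For cell number change: cells counted by Cell Tracker Red CMTPX staining in the red channel.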 As to conditions: BODIPY lipid droplet fluorescence, 18-24 h, cells fed with added oleic acid; cell number change: measured here: cell count max response; series mostly up to 46.1 µM. The method, boiled down:
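Drosophila S3 cells got compounds at several concentrations plus oleic acid (400 uM solution). Laser-scanning cytometry with 488 nm excitation read lipid droplets at 500-530 nm and cells at 575-640 nm. Percent activity was relative to 20 uM Triacsin C.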
For `COCCCNC(=O)CN(c1cc(OC)ccc1OC)S(=O)(=O)c1ccccc1`, the Potency entry was “inactive” and the cell number change was 13.9%. For `O=S(=O)(Nc1ccc(Br)cc1)c1cccc(NC(=S)NCCN2CCOCC2)c1` the same measures were “inactive” and 13%. On to `Cc1cc(C(=O)COC(=O)/C=C/c2cccc(F)c2)c(C)n1C`, for which the Potency result is “inactive” and the cell number change stood at 5.66%. The corresponding values for `Cc1cc(C(=O)N/N=C/c2c(CO)cnc(C)c2O)c2ccccc2n1` are 5.17 µM (active) and -19.9%. For `c1cncc(CNc2ncnc3sccc23)c1` the same measures were “inactive” and -4.09%. For `CCOC(=O)N1CCC(NC(=O)c2ccc3c(c2)N(C)C(=O)/C(=C/c2cccc(OC)c2)S3)CC1` the same measures were 2.91 µM (active) and -26%. Turning to `O=C1Nc2ncccc2OC1CCO` (centres undefined), the Potency is 25.9 µM (active) and the cell number change is -19.3%. Consider `CC12COC3(C(=O)Nc4nccs4)CC1CCC32C` (centres undefined), for which the Potency result is “inactive” and the cell number change was 20.9%. As for `COCCn1nnnc1C(c1ccc(OC)cc1)N1CCN(C(=O)c2ccco2)CC1` (centres undefined), the Potency entry was “inactive” and the cell number change was 10.8%.

In the case of `O=C(NCCN1C(=O)S/C(=C\c2ccc(Cl)cc2Cl)C1=O)C1=COCCO1`, the Potency was 20.6 µM (active).

With `Cc1nnc(SCCN2C(=O)c3ccccc3C2=O)[nH]c1=O`, the Potency result is “inactive” and the cell number change is -14.8%. For `Cn1cccc1C(=O)NC(=O)COC(=O)CC12CC3CC(CC(Br)(C3)C1)C2` the same measures were 7.31 µM (active) and 2.25%.

On to `O=S(=O)(NCc1ccccc1)c1ccc(Cl)cc1`, for which the Potency entry was “inactive” and the cell number change turned out to be -16.1%. Turning to `O=C(c1nc2ccccn2c1CNCCCn1ncc2ccccc21)N1CCOCC1`, the Potency entry is “inactive” and the cell number change was 25.5%. The corresponding values for `COc1ccc(CN2CCOCCOCCN(Cc3ccc(OC)cc3)CCOCCOCC2)cc1` are “inactive” and 16%. On to `O=[N+]([O-])c1ccc(S(=O)(=O)CC2CSc3nc4ccccc4n32)cc1` (centres undefined), for which the Potency was 32.6 µM (active) and the cell number change was -0.884%. Take `CC(C)NC(=O)c1ccc(OC2CSC2)cc1`: the Potency result is “inactive” and the cell number change is 2.39%. In the case of `CN(C)C(=O)C(NC(=O)c1ccccc1)=C(Cl)Cl`, the Potency result was “inactive”. For `Cc1cc(C)c(NC(=O)CN2C(=O)CC(C)S(=O)(=O)c3ccccc32)c(C)c1` (centres undefined), the Potency result was “inactive” and the cell number change came out at 13.7%. `CCC(C)(C)n1nnnc1C(c1cccc(C#N)c1)N1CCN(c2cccc(C)c2C)CC1` (centres undefined): the Potency entry is “inactive” and the cell number change was 0.845%. `Cc1ccc(S(=O)(=O)CCN2CCN(c3ccccc3)CC2)cc1`: the Potency result was “inactive” and the cell number change turned out to be -10.3%.

Take `CC(Sc1ccc2ccccc2c1)C(=O)NC(N)=O` (centres undefined): the Potency result is “inactive” and the cell number change is 22.5%.

In the case of `Cc1nc2ccc(NS(=O)(=O)c3ccc(F)cc3)cc2s1`, the Potency entry is “inactive” and the cell number change stood at 20%. Turning to `O=C(O)c1ccc(COc2ccc(Cl)cc2)o1`, the Potency was 25.9 µM (active) and the cell number change was -10.6%. For `CC(=O)NCCc1ccc(S(=O)(=O)Nc2ccc(C)c(S(=O)(=O)N3CCOCC3)c2)cc1` the same measures were “inactive” and -24.8%. As for `O=C(CSc1nnc(-c2ccncc2)n1CC1CCCO1)Nc1ccccc1Cl` (centres undefined), the Potency result was “inactive” and the cell number change is 2.31%. For `CC(C)CC(c1nnnn1C1CCCC1)N1CCN(C(=O)c2ccco2)CC1` (centres undefined) the same measures were “inactive” and -2.29%.

Consider `COc1cccc(C2CCCN2Cc2nc(CC3CC3)no2)c1` (centres undefined), for which the Potency entry is “inactive” and the cell number change was determined as -10.7%.

For `Cc1c(/C=N/NC(=O)c2cc(Br)ccc2O)c(=O)n(C)c(=O)n1C`, the Potency was 5.8 µM (active) and the cell number change was -6.52%.

In the case of `CCC(c1nnnn1Cc1ccco1)N1CCN(C(=O)c2ccco2)CC1` (centres undefined), the Potency result was “inactive” and the cell number change turned out to be 0.561%. In the case of `CCCN1C2CCCC1CC(NC(=S)NCCCOCC)C2` (centres undefined), the Potency entry was “inactive” and the cell number change worked out at -29.4%. With `O=C(N/C(=C\c1ccccc1)C(=O)N1CCCCC1)c1ccc(Br)o1`, the cell number change is 0.343% and the outcome is “inactive [at 0.369 µM]”. `CCOC(=O)N1CCN(CC(O)COc2ccccc2C(C)CC)CC1` (centres undefined): the Potency is 3.66 µM (active) and the cell number change is 1.1%. Regarding `COc1ccc(Cc2nc3ccc(C(=O)NC(C)c4cn(C)nc4C)cc3o2)cc1` (centres undefined), the Potency entry was “inactive” and the cell number change was -22.9%. The corresponding values for `CC(Oc1ccc(-c2ccccc2)cc1)C(=O)N1CCOCC1` (centres undefined) are 2.91 µM (active) and 17.9%.

Consider `Cc1ccc(S(=O)(=O)N2CCN(C(=O)CNC(=O)c3sc4ccccc4c3Cl)CC2)cc1`, for which the Potency entry was “inactive”.

As for `O=C(Sc1ccccc1)c1cccc(Cn2cc(C(F)(F)F)ccc2=O)c1`, the Potency result was “inactive” and the cell number change was determined as 1.6%. For `Cn1cccc1P(=O)(c1cccn1C)c1cccn1C`, the Potency is 5.17 µM (active) and the cell number change was -5%. For `CN(C)CCCNC(=O)C(=O)NCC1OCCN1S(=O)(=O)c1cccs1` (centres undefined) the same measures were “inactive” and 1.62%.

With `CCN(CC)C(=O)c1ccc2nc(-c3ccccc3)c(-c3ccccc3)nc2c1`, the Potency entry is “inactive” and the cell number change was -0.854%.

On to `CCC(C)N1CCNCC1` (centres undefined), for which the Potency entry is “inactive” and the cell number change is 2.58%. The corresponding values for `COc1ccc(CCNC(=O)c2cc3c(=O)n4ccccc4nc3n(Cc3ccco3)c2=N)cc1OC` are “inactive” and -20.4%. On to `CN(C(=O)CSc1nnc(-c2ccccc2)n1C)C1CCS(=O)(=O)C1` (centres undefined), for which the Potency entry was “inactive”.

As for `COc1ccccc1NC(=O)C(=O)c1cn(CC(=O)N2CCCC2)c2ccccc12`, the Potency entry is “inactive” and the cell number change was 8.26%. For `O=C(c1ccco1)N(Cc1ccc(Cl)cc1)C1CCS(=O)(=O)C1` (centres undefined) the same measures were “inactive” and 5.9%. With `CCN(CC)C(=O)c1cccc(NC(=O)CC23CC4CC(CC(C4)C2)C3)c1`, the Potency was 0.231 µM (active) and the cell number change is 17.9%.

In the case of `CN(C(=O)CSc1nc2ccccc2[nH]1)C1CCS(=O)(=O)C1` (centres undefined), the Potency entry was “inactive” and the cell number change is -2.26%. The corresponding values for `CC(=O)NCC1CCCN(C(=O)c2oc3c(F)cccc3c2C)C1` (centres undefined) are “inactive” and -13.1%. Regarding `Cc1ccc(NC(=O)c2cccs2)cc1`, the Potency result was “inactive” and the cell number change worked out at 20.8%.

Take `O=C(Cc1ccc([N+](=O)[O-])cc1)N1CCN(c2ccc([N+](=O)[O-])cc2)CC1`: the Potency entry was “inactive” and the cell number change was 2.07%. For `CCN(CC)C(=O)c1cccc2c1C(=O)c1ccccc1-2` the same measures were “inactive” and 11.5%. Take `CC(=O)CSc1ncnc2nc[nH]c12`: the Potency result was “inactive”. Take `O=C(NCc1ccccc1)c1ccc(Cl)nc1`: the Potency entry is “inactive” and the cell number change was 10%. With `CCOc1ccc(-n2cnnn2)cc1S(=O)(=O)NCCc1ccc(OC)c(OC)c1`, the Potency entry was “inactive”. On to `CCCCNC(=O)CC1Nc2ccccc2NC1=O` (centres undefined), for which the Potency entry is “inactive”. As to `CC(=O)Nc1cccc(C(=O)NC(C)c2ccc(-n3ccnc3)cc2)c1` (centres undefined), the Potency result was “inactive”.

With `CSc1ccccc1NC(=O)CN(c1cc(C)cc(C)c1)S(C)(=O)=O`, the Potency entry is “inactive”.

`Cc1cccc(C)c1NC(=O)CS(=O)CC(=O)NCC1OCCc2ccccc21` (centres undefined): the Potency result is “inactive” and the cell number change was 9.92%.

For the compound `CCC(=O)Oc1ccc2c(=O)c(-c3ccc4ccccc4n3)c(CC)oc2c1C`, the Potency entry was “inactive” and the cell number change was 1.88%.

With `Cc1ccc(CNC(=O)C2(C)Oc3ccccc3NC2=O)cc1` (centres undefined), the Potency entry was “inactive” and the cell number change was -6.1%. In the case of `O=C1/C(=C\c2ccco2)CCC/C1=C\c1ccco1`, the Potency is 20.6 µM (active) and the cell number change is -21.3%. Regarding `COc1cc(/C=N/NC(=O)c2ccc(CN3c4cccc5cccc(c45)S3(=O)=O)cc2)cc(OC)c1O`, the Potency entry is “inactive” and the cell number change was determined as -26.4%.

With `Cc1cc(C(=O)CCC(=O)Nc2ncccc2O)c(C)s1`, the Potency result was “inactive” and the cell number change was 23.7%.

With `COC(=O)/C=C1/SC(=Nc2ccc(Cl)c(Cl)c2)NC1=O`, the Potency result is “inactive” and the cell number change worked out at 7.13%. For `CC(=O)N1CCCc2cc(S(=O)(=O)Nc3ccc(C)cc3C)ccc21`, the Potency result was “inactive” and the cell number change is 19.8%. Take `COc1ccc(/C=C/c2c([N+](=O)[O-])c(=O)n(C)c(=O)n2C)cc1`: the Potency result is “inactive” and the cell number change turned out to be -2.6%. For `COCCCNC(=S)Nc1ccc2nc(N3CCOCC3)cc(C)c2c1` the same measures were “inactive” and 0.741%. The corresponding values for `CC(=O)Nc1ccc(-n2c(C)nc(=O)c(-c3ccccc3)c2C)cc1` are 13 µM (active) and 13.2%. For the compound `Nc1ncc(Br)cc1S(=O)(=O)NC1CCCCC1`, the Potency entry was “inactive” and the cell number change is 6.11%.

For `CCOCc1c(C(=O)Nc2ccc(OC)nc2)oc2ccccc12`, the Potency result is “inactive” and the cell number change came to -13.5%. Turning to `O=C(CNS(=O)(=O)c1ccccc1)OCC(=O)c1ccc(F)cc1`, the Potency result is “inactive” and the cell number change is 14.3%. Turning to `CCCCC(C)n1[nH]c(=O)cc1N` (centres undefined), the Potency is 25.9 µM (active) and the cell number change was -24.5%. Turning to `Cc1ccc(/C=C2/SC(=S)N(C3CCCCC3)C2=O)o1`, the Potency entry was “inactive” and the cell number change was 14.1%. Consider `CCc1ccc(N2CC(C(=O)Nc3nc4ccc(S(C)(=O)=O)cc4s3)CC2=O)cc1` (centres undefined), for which the Potency is 2.31 µM (active) and the cell number change was -21.1%. On to `Cc1ccc(OCc2nnc(NC(=O)OCC(C)C)s2)cc1`, for which the Potency is 18.4 µM (active) and the cell number change turned out to be 0.0966%. For `CCC(C)(C)NC(=O)C(c1ccccc1Cl)N(C(=O)CCC(=O)Nc1cc(C)on1)C1CC1` (centres undefined) the same measures were “inactive” and 10.4%. Consider `COc1ccc(NC(=O)COc2cccc(-n3cnnn3)c2)cc1`, for which the Potency result was “inactive” and the cell number change turned out to be -3.85%. For `CN1/C(=C/c2cccc[n+]2CCO)Sc2ccccc21` the same measures were “inactive” and 0.676%.

Take `Cc1cc(C)n2nc(C(=O)Nc3ccc(S(=O)(=O)N(C)C)cc3)nc2n1`: the Potency entry is “inactive” and the cell number change was -26.7%. As to `Cc1ccc(-c2ccc(/C=N/n3cnnc3)o2)cc1`, the Potency entry was “inactive” and the cell number change stood at 8.97%.

Take `O=C(CSc1nnc(COc2ccccc2)o1)N1CCN(c2ccccc2)CC1`: the Potency entry was “inactive” and the cell number change is 3.22%. In the case of `COC(=O)c1cccc(NC(=O)CN2CCN(c3ccc(OC)cc3)CC2)c1`, the Potency result was “inactive” and the cell number change was determined as 6.81%. As for `COc1cc(-c2cc(-c3ccc(N)cc3)[nH]c(=O)c2C#N)cc(OC)c1OC`, the Potency entry is “inactive” and the cell number change was 28%. The corresponding values for `COc1ccc(OCC(=O)Nc2ccc(S(=O)(=O)N3CCN(C)CC3)cc2)cc1` are “inactive” and -8.24%. The corresponding values for `COc1ccccc1NS(=O)(=O)c1ccc(C(=O)NCC(c2ccccc2OC)N(C)C)cc1` (centres undefined) are “inactive” and 13%. In the case of `O=C(CN(C(=O)CCC(=O)Nc1nccs1)c1ccccc1F)NCCc1ccccc1`, the Potency result was “inactive” and the cell number change was 18.7%. For `COc1ccc(N2CCN(C(=O)c3ccc4c(=O)n(CCc5ccc(OC)c(OC)c5)c(=O)[nH]c4c3)CC2)cc1`, the Potency entry is “inactive” and the cell number change is -0.645%. The corresponding values for `O=C(CSc1ccccn1)N1CCOCC1` are “inactive” and -9.67%. On to `O=C1CN(C(=O)/C=C/c2cc(Br)ccc2F)CCN1`, for which the Potency result is “inactive” and the cell number change is 13.8%.
